# High-throughput results from PubChem.
# mIDH1 inhibitor = human IDH1 R132H inhibition; IDH1-R132H enzyme, NADPH consumption, diaphorase/resazurin fluorescence; actives 0.093% (n = 390,000); AID 602179; Potency, µM (highest dose often 76.6 µM), actives largely listed as inhibitors; further: nearly all actives have a fitted effect of over 65% in size
# Target sequence (O75874 whole entry R132H, stated change not applied): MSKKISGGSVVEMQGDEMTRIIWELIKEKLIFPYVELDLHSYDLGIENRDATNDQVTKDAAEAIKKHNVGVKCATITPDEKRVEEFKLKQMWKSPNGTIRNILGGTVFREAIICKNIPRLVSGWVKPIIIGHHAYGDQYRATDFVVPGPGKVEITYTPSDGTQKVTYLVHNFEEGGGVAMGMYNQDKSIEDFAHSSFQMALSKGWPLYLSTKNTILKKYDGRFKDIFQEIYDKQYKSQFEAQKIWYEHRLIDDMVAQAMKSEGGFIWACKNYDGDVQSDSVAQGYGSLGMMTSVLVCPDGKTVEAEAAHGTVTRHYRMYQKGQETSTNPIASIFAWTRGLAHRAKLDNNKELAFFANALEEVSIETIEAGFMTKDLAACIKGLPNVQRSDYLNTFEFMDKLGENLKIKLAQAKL
#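 IDH1-R132H (0.5 ug/mL) preincubated 30 min with compound, then NADPH (0.016 mM) and alpha-KG (2 mM) added; 80 min at RT, pH 7.5. Remaining NADPH coupled via diaphorase/resazurin to fluorescence (540/590 nm); concentration-response curves normalized to no-enzyme control.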
# TrxR1 substrate = substrates of rat thioredoxin reductase 1. O89049. purified TrxR1 substrate turnover, NADPH consumption readout. Potency, µM (titrated, usually from 114 µM). actives 0.01% (n = 390,000); further: nearly all actives have a fitted effect of over 50% in size
#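 Rat TrxR1, dispensed at 90 nM, was prereduced with 400 uM NADPH (final) for 5 min at ~22 deg C, then incubated with compound 15 min before 400 uM selenite. A first-read NADPH fluorescence drop versus no-compound background flagged substrates.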
# TrxR1 inh = blocks rat thioredoxin reductase 1; O89049; recombinant rTrxR1, NADPH fluorescence consumption, selenite substrate; Potency, µM (doses to about 114 µM), most hits filed as inhibitors; actives 1% (n = 390,000); further: nearly all actives have a fitted effect of over 65% in size
#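 Rat TrxR1 (90 nM in the dispensed reagent) was pre-reduced with 400 uM NADPH for 5 min at room temperature, then incubated with compound for 15 min. After 400 uM selenite was added, NADPH fluorescence (Ex 340/Em 450 nm) was followed for 8 min.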
# HEK293 tox = cytotoxicity in counter-screen for GLP-1R inverse agonists. HEK293 cAMP-luciferase reporter cells, luminescence, 24 h. actives 0.13% (n = 410,000). Potency, µM (doses to about 38.3 µM), actives largely listed as inhibitors;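 further: loss of luciferase light is scored as toxicity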
#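 To flag toxic compounds, the library was rerun on cells for 24 hr at 37 deg C and 5% CO2. Viability-linked luminescence was captured 12 min after adding luciferase detection reagent.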
# GLP-1R inv ag = GLP-1 receptor (human) inverse agonism. P43220. HEK293 GLP-1R CRE-luciferase, luminescence, 24 h; GLP-1R form is constitutively active. Potency, µM (top dose mostly 38.3 µM), hits mostly inhibitors. actives 1.6% (n = 410,000); further: nearly all actives have a fitted effect of over 55% in size
#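 Inverse agonism was detected as reduced cAMP-driven luciferase luminescence after 24 h compound treatment. The cells were HEK293 clones expressing constitutively active human GLP-1R with the reporter. Reporter-only and GPR119 cell lines served as counterscreen controls.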
# GLP-1R agonist = agonists of human GLP-1 receptor; P43220; HEK293 GLP-1R CRE-luciferase, luminescence, 4-6 h; cells express a hypersensitive GLP-1R form; Potency, µM (titrated, usually from 45.6 µM), hits mostly activators; actives 0.007% (n = 380,000)
# A number is an active result; n = inactive; u = inconclusive; x = not tested or not shown; [ ] = another dose, or the depositor's remark. Compounds with a hit are over-represented: about 2.7% of the library has one in this group of screens. The call rests on the fitted dose curve; in most records, active means well fitted curve in the direction sought with a large enough effect; inconclusive means small, poorly fitted or top-dose-only effect, or another doubt; inactive means no such curve, though single readings can be large; an effect the other way counts as inactive or inconclusive.
SMILES,mIDH1 inhibitor,TrxR1 substrate,TrxR1 inh,HEK293 tox,GLP-1R inv ag,GLP-1R agonist
CCC1CN(C(=O)N2CCC(C(=O)NCCc3ccc(Cl)cc3)CC2)c2ccccc2O1 (stereo unspecified),n,n,n,n,u,x
O=C(NCC(c1ccc(Cl)cc1)N1CCCCC1)c1ccccc1F (stereo unspecified),n,n,n,n,n,x
O=C(Nc1ccccc1N1CCCCC1)C1CCN(S(=O)(=O)c2ccccc2C(F)(F)F)CC1,n,n,n,n,7.9µM,n
Cn1c(Sc2ccc(Cl)cc2)c(C=O)c2ccccc21,n,n,n,u,3.2µM,n
CC(=O)c1ccc(C2CC34CNS(=O)(=O)C3CC2O4)cc1 (stereo unspecified),x,n,28µM,x,x,x
CCCCn1c(NCc2cc(Cl)ccc2O)nc2ccccc21,n,n,n,n,u,n
CCc1ccc2oc(-c3ccc(C)c(NC(=O)Cc4ccccc4)c3)nc2c1,n,n,n,n,n,x
COC(=O)CS(=O)(=O)c1nnc([C@H](Cc2ccccc2)NC(=O)OC(C)(C)C)o1,n,n,1.26µM,u,n,n
O=C1[C@H](Cc2ccccc2)NC/C=C\C[C@H](c2ccc(Cl)cc2)N1Cc1ccc(Cl)cc1,x,n,n,x,x,x
COc1ccc(C2/C=C\CN([S+](=O)([O-])c3ccc4ccccc4c3)C(C)C(=O)N2Cc2ccc(F)cc2)cc1 (stereo unspecified),x,n,n,x,x,x
O=C(CNC(=O)C1COc2ccccc2O1)N/N=C\c1ccc(Br)cc1 (stereo unspecified),n,n,n,n,10µM,n
Cc1cccc(C(=O)O/N=C(\N)c2ccccn2)c1,n,n,n,u,2µM,n
COc1cccc(C(C)NC(=O)Nc2ccccc2Cl)c1 (stereo unspecified),n,n,n,n,13µM,n
CCc1ccccc1NC(=O)/C(=C/c1ccco1)c1ccccc1,n,n,n,n,7.1µM,n
O=C(c1ccc(Cl)cc1)c1ccc(CN2C(=O)c3ccccc3C2=O)o1,n,n,n,n,n,n
COc1cccc(CN(C)C(=O)C(Cc2ccccc2)NC(=O)c2ccccc2)c1OC (stereo unspecified),n,n,n,n,8.91µM,n
Cc1cccnc1CN1CCN(Cc2nc(C(c3ccccc3)c3ccccc3)no2)CC1,n,n,n,n,5µM,n
CC1(C)Cc2c(cnn2-c2ccccc2)-c2c1c1ccccc1n2CC(O)CBr (stereo unspecified),u,n,n,n,7.08µM,n
O=C(N1CCN=C1SCc1cccnc1)C12CC3CC(CC(C3)C1)C2,n,n,n,n,3.5µM,n
CCOC(=O)/C(=N/Nc1ccc(OC)cc1)N1CCCc2ccccc21,n,n,n,n,4.5µM,n
CCc1nnc(NS(=O)(=O)c2ccc(NC(=O)c3ccccc3)cc2)s1,n,n,n,n,n,n
COc1ccc(C(c2nnnn2C2CCCCC2)N2CCN(c3ccc(OC)cc3)CC2)cc1 (stereo unspecified),n,n,n,n,u,n
COc1cc(/C=C/c2cc[n+](C)c3ccccc23)cc(OC)c1OC,x,n,n,x,x,x
Cc1cc(N)c2cc(NC(=O)/C=C/c3ccccc3Cl)ccc2n1,n,n,n,n,11µM,n
COc1cc(/C=C2/C=Cc3ccccc32)ccc1N(C)C,x,n,u,x,x,x
SMILES,mIDH1 inhibitor,TrxR1 substrate,TrxR1 inh,HEK293 tox,GLP-1R inv ag,GLP-1R agonist
C=CCn1c(SCC(=O)NCc2ccco2)nnc1-c1ccc2ccccc2n1,n,n,79µM,n,n,n
O=C(Nc1ccc(F)c(F)c1)c1cnn2c1NC(=C1CC1)C=C2C(F)F,x,n,n,x,x,x
O=C(NC(=S)NCc1ccc(F)cc1)c1ccccc1,n,n,13µM,n,n,n
N=C1S/C(=C\c2ccco2)C(=O)N1c1nccs1,n,n,n,n,1µM,n
CC(C)Cn1c(=O)c2ccccc2n2c(CCC(=O)Nc3ccc(F)cc3)nnc12,n,n,n,n,n,x
NS(=O)(=O)c1ccc(NC(=S)Nc2ccn(Cc3cccc4ccccc34)n2)cc1,n,n,13µM,n,n,n
COc1ccc(N(C(=O)c2ccco2)C(C(=O)NC2CCCCC2)c2cccs2)cc1OC (stereo unspecified),n,n,n,n,n,n
COc1cccc(OCc2cc(C(=O)N(Cc3ccccc3)CC3CC3)no2)c1,n,n,n,n,8.9µM,n
CC1=C(c2ccc(Cl)cc2)S(=O)(=O)NC1=NCCCN1CCN(c2cc(C)ccc2C)CC1,n,n,n,n,u,x
Cc1ccccc1C(=O)NC(=S)Nc1ccc(N2CCOCC2)cc1,n,n,56µM,n,u,n
O=S(=O)(NCc1ccc(F)cc1)c1ccc2[nH]c3c(c2c1)CCCC3,n,n,n,n,u,x
O=C(CSc1ccc(-c2nc3ccccc3[nH]2)cn1)N1CCN(C(=O)c2ccco2)CC1,n,n,1.4µM,n,n,n
Fc1ccc(NC(=S)N/N=C/c2ccc(F)c(F)c2)cc1,n,n,n,n,u,n
Cc1ccccc1C1c2[nH]c3ccccc3c2C[C@H]2C(=O)N(C3CC3)CC(=O)N12 (stereo partly specified),n,n,n,n,u,n
Cc1ccc(NC(=O)COc2cccc(C)c2C)cc1S(=O)(=O)N1CCCCCC1,n,n,n,n,u,n
COc1ccc(C(=O)NCC(=O)OCC(=O)c2ccc3ccccc3c2)cc1,x,n,n,x,x,x
CCOC(=O)C1CCC(CN(Cc2ccc(OC)cc2)S(=O)(=O)c2ccc(F)c(C(=O)Nc3c(C)cccc3C)c2)CC1 (stereo unspecified),n,n,n,n,2µM,x
CS(=O)(=O)c1ccc(C(=O)OCc2nnc(-c3ccc(Cl)cc3)o2)cc1[N+](=O)[O-],n,n,1.78µM,n[0.307 µM],n[0.307 µM],n
CCN(c1ccc(NS(=O)(=O)c2cc(Cl)ccc2Cl)cc1)C(C)C,n,n,n,n,11µM,n
O=C(Nc1ccc(Cl)cc1)c1sccc1-n1cccc1,n,n,n,n,4.5µM,n
Cc1cccc(C2C=C(c3ccc(C)c(C)c3)Nc3nnnn32)c1 (stereo unspecified),n,n,n,n,n,x
Cc1ccc(C2CC2/C(=N/O)c2ccc(F)cc2)cc1 (stereo unspecified),n,n[11.4 µM],n[11.4 µM],n,10µM,n
NC(=O)[C@@H]1CC2(CC(c3cccc(NC(=O)CC(c4ccccc4)c4ccccc4)c3)=NO2)CN1C(=O)COc1ccc(Cl)cc1 (stereo partly specified),n,n,n,n,11µM,n
